From PubChem BioAssay AID2685 (National Center for Advancing Translational Sciences (NCATS), 2010)
Hit rate of the full screen: of about 320,000 compounds, about 2,100 (0.66%) were called active. About 53% were inconclusive and are not listed. The call rests on the fitted dose curve; in most records, active means well fitted inhibition curve with a large enough effect in the signal ratio, with a control signal flat (not every such curve was filed as active); inconclusive means small, poorly fitted or top-dose-only effect, or effect the other way, or a change in a side signal; inactive means flat fitted curve, though single readings scatter; the % refers to the signal ratio. The entries come from a sample that favours actives as a whole.

Test: qHTS Assay for Lipid Storage Modulators in Drosophila S3 Cells;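 on cell number change: cells counted by Cell Tracker Red CMTPX staining in the red channel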; on lipid storage change, negative = inhibition: on the % scale 0 is the no-effect control and ±100 the full control effect
Settings: BODIPY lipid droplet fluorescence, 18-24 h, cells fed with added oleic acid; cell number change: measured here: cell count max response; series mostly up to 46.1 µM
Procedure, shortened: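 Drosophila S3 cells loaded with oleic acid (400 uM, as added) and compounds at several concentrations; lipid droplets imaged by 488-nm laser-scanning cytometry, 500–530 nm intensity and object ratio to cell channel. Percent activity normalized to 20 uM Triacsin C.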
Potency means the concentration at half of the fitted maximal effect.

Structure (SMILES)	Potency	cell number change [%]	lipid storage change, negative = inhibition
CCOC(=O)C1=C(CN2CCN(C(=O)c3ccco3)CC2)NC(=O)NC1c1ccc(F)cc1 (centres undefined)	inactive	-24.3	–
CCOCCCn1c(=S)[nH]c2cc(C(=O)NCCc3ccccc3)ccc2c1=O	inactive	–	–
COc1ccc(C)cc1NC(=O)CCCN1C(=S)NC(C)(C)CC1C (centres undefined)	inactive	-1.97	–
CCCCc1ccc(NC(=O)CSc2nc(=O)n(CCN3CCOCC3)c3c2CCC3)cc1	inactive	7.1	–
CC1CCCCN1C(=O)CSc1nnc2c(n1)[nH]c1ccc(F)cc12 (centres undefined)	inactive	8.7	–
COc1ccc(S(=O)(=O)N(CC(=O)Nc2cccnc2)c2ccccc2OC)cc1	inactive	–	–
Cc1c(C(=O)N(Cc2ccc(Cl)cc2)C2CCS(=O)(=O)C2)oc2ccccc12 (centres undefined)	9.2 µM (active)	-19.8	–
Cc1ccc(S(=O)(=O)N2CCN(C(=O)CNC(=O)c3sc4ccccc4c3Cl)CC2)cc1	inactive	–	–
CCSc1nnc(NC(=O)CSc2nnc(-c3c[nH]c4ccccc34)n2CC)s1	inactive	11.1	–
O=C(O)c1ccc(OCCn2ccnc2)cc1	inactive	11.3	–
COc1cccc(-c2ccc3c(c2)S(=O)(=O)c2cccc(C(=O)O)c2C3=O)c1OC	0.651 µM (active)	–	–
CC(C)Oc1cccc(C(=O)C2CCCN(C(=O)c3csnn3)C2)c1 (centres undefined)	inactive	3.1	–
O=C(CN(c1ccc(F)cc1)S(=O)(=O)c1ccccc1)NC1CC2CCC1C2 (centres undefined)	inactive	10.7	–
O=C(CN1CCN(S(=O)(=O)c2ccccc2)CC1)Nc1ccc(Cl)c([N+](=O)[O-])c1	inactive	22	–
CCC(c1nnc(SCC(=O)Nc2ccc(N3CCOCC3)cc2)n1Cc1ccccc1)N(C)C (centres undefined)	inactive	–	–
Cn1c(SCc2ccccc2Cl)nc2c1c(=O)[nH]c(=O)n2C	inactive	3.04	–
CCOc1ccc(NC(=O)C2C(c3ccccc3)C2(Cl)Cl)cc1 (centres undefined)	16.4 µM (active)	-15.7	–
Cc1ccc(-n2nc(C)c3c(C)c(CCC(=O)O)c(C)nc32)cc1C	inactive	9.26	–
COc1ccc(S(=O)(=O)N(CC(=O)NCCC(C)C)c2ccccc2)cc1OC	inactive	-21.6	–
CN(CCCC1CCCC1)C(=O)c1cc(COc2c(F)cccc2F)on1	5.8 µM (active)	-27.2	–
Cc1ccc(-c2c(C(=O)N/N=C/c3ccc(C)o3)nnn2-c2nonc2N)cc1	2.06 µM (active)	-11.5	–
COc1cc2ccccc2cc1C(=O)NC(=S)Nc1cccc(C(=O)O)c1	inactive	12.5	–
COc1cccc(C(=O)Nc2ccc(C3CC3(Cl)Cl)cc2)c1 (centres undefined)	–	–	15.6% [at 9.22 µM] (inactive)
CCc1c(C)sc(NC(=O)c2cccs2)c1C#N	inactive	-15.6	–
Cc1sc2nc(CN3CCOCC3)[nH]c(=O)c2c1-c1ccccc1	inactive	-18.1	–
